RBX1-CUL1 inh: inhibitors of human ROC1-CUL1 ubiquitin ligase activity. in vitro K48 di-Ub FRET, acceptor:donor ratio, 45 min. 0.6% of 140,000 active. inhibition, % at 10 µM. E3 ubiquitin-protein ligase RBX1 (Homo sapiens) + Cullin-1 (Homo sapiens), P62877+Q13616; in the data active = inhibition above about 25%
Target sequence (P62877 whole entry, looked up): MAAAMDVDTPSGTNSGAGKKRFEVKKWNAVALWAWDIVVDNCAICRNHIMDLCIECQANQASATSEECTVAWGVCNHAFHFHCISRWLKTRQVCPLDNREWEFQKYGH
Target sequence (Q13616 whole entry, looked up): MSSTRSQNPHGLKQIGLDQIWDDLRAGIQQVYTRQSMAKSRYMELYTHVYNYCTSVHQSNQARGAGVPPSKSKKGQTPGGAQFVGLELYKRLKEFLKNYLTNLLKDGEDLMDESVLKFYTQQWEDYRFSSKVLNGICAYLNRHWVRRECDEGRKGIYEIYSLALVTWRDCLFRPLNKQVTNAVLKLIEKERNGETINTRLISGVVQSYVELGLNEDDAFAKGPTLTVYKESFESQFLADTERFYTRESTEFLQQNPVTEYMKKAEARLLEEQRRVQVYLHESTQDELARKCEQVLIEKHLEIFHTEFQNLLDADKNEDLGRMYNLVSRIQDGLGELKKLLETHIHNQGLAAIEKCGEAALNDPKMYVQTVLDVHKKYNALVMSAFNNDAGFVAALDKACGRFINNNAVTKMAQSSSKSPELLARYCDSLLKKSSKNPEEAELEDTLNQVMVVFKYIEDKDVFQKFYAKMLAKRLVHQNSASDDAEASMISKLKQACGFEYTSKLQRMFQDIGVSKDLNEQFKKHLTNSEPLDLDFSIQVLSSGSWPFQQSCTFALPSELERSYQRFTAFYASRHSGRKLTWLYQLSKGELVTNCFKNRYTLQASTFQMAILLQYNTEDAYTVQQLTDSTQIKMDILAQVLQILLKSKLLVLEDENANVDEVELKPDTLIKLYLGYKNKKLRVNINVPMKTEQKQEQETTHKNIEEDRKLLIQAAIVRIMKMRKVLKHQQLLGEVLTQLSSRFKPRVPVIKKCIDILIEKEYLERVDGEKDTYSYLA
Active calls of the source: *. This excerpt belongs to a sample that is enriched for hits.

SMILES	RBX1-CUL1 inh
CCOC(=O)C1CCN(CC2OC(CO)=CC(=O)C2=O)CC1 (stereo not given)	-3
CC(=O)N1CCN(S(=O)(=O)c2ccc(F)cc2)CC1	-3
COc1ccccc1N=Cc1cc2c(cc1O)OC(=N)C(C#N)C2c1cccc(F)c1 (stereo not given)	21
O=C(Cn1cncn1)NC1CCCc2nc(-c3ccccc3)ncc21 (stereo not given)	-6
CCN(CC)c1ccc(C=NN2CCN(C3c4ccccc4-c4ccccc43)CC2)c(O)c1	1
S=c1[nH]nc(-c2ccccc2)n1-c1ccc(Cl)cc1	0
O=S(=O)(O)SCCN1CCc2ccccc21	28*
Cc1cccc(N2C(=O)/C(=C/c3cc(C)n(-c4sc5c(c4C(=O)Nc4ccccc4)CCCC5)c3C)C(=O)NC2=S)c1	4
CCOC(=O)c1c2c(n3ccccc13)C(=O)c1ccccc1C2=O	-1
CCOC(=O)c1cnc(SCc2cccc(Cl)c2)nc1N	-3
CCCCCCCCCCOc1ccc(N=CC=Nc2ccc(OCCCCCCCCCC)cc2)cc1	2
COC(=O)C1C2(C)N=c3s/c(=C\c4cc(Cl)cc(Cl)c4O)c(=O)n3C3c4ccccc4OC312 (stereo not given)	41*
C=CCn1c(SCC(=O)Nc2sc(C(=O)OCC)c(C)c2C(=O)OCC)nc2scc(-c3ccco3)c2c1=O	8
COc1ccc(/C=C2\C(=O)NN(c3cccc(Cl)c3)C2=O)cc1OC	-8
O=C1NN(c2ccc(Br)cc2)C(=O)/C1=C\c1ccc2c(c1)OCO2	8
CC(C)CCNC(=O)CCN1Cc2ccccc2OC(c2ccccc2F)C1 (stereo not given)	7
CCOc1ccc(OCC)c(N2C(=O)NC(=O)/C(=C\c3ccc(OCC#N)cc3)C2=O)c1	2
Cc1ccc(C(=O)NC(NCCc2c[nH]c3ccccc23)(C(F)(F)F)C(F)(F)F)cc1	-1
O=C1NN(c2ccc(Cl)c(Cl)c2)C(=O)/C1=C\c1c2ccccc2cc2ccccc12	-1
COc1ccc(C(=O)c2cc(C)ccc2OC)cc1	-1
CC(C)(C)CN1CC(NC(=O)NCc2ccco2)CC1=O (stereo not given)	-11
CC1=NOC(=O)/C1=C/c1cccn1C	2
CCN=C1CC=CC=C(C(=O)/C=C/c2ccc(CC)cc2)C1=O	-8
O=C(CN1C(=O)c2cccc3cccc(c23)C1=O)NCC1CCCO1 (stereo not given)	-1
Cc1ccc(/C=C/C(=O)C2C=CC=CC(=O)C2=O)c(C)c1 (stereo not given)	0
SMILES	RBX1-CUL1 inh
Cc1ccc(NC(=O)CSc2nnc(COc3ccc4ccccc4c3)n2C)cc1Cl	5
CCOC(=O)C1=C(C)N=c2s/c(=C\c3cc(Cl)cc(Cl)c3O)c(=O)n2C1c1ccccc1Cl (stereo not given)	-29
Cc1c(Br)sc2c1ccc1ccccc12	10
Cc1ccc(OCC(O)CN2CCN(CCN3C(=O)c4cccc5cccc(c45)C3=O)CC2)c(C(C)(C)C)c1 (stereo not given)	8
CN1C(=O)C(=O)C2c3ccccc3C(=O)c3c(Cl)cc(Cl)c1c32 (stereo not given)	33*
Cn1ccnc1CNC(=O)CC(c1ccccc1)c1ccccc1F (stereo not given)	0
CCOCC(=O)Nc1nnc(CC)s1	5
CCC(C)NC(=O)c1ccccc1NC(=O)c1ccncc1 (stereo not given)	6
CCOC(=O)NC(O/N=C(\N)c1ccc(Cl)cc1)(C(=O)OCC)C(F)(F)F (stereo not given)	8
COc1ccc(OC)c(NC(=O)c2c(NCc3ccc(OC)c(OC)c3)sc3c2CCC3)c1	3
CC(C)NS(=O)(=O)c1ccc(OCC(=O)NCCCO)cc1	0
Nc1nc(N)c2c(F)c(N)ccc2n1	65*
COCc1c(C(=O)O)nnn1-c1ccc(Cl)cc1	3
Nc1cnc(Br)cc1Br	9
OC1CCCN(CCCNc2nncc(-c3cccc(Cl)c3)n2)C1 (stereo not given)	-4
CCc1ccc(OC(C)c2nnc(SCC(=O)Nc3ccccc3C)n2C)cc1 (stereo not given)	-3
CC(c1nccs1)N(C)C(=O)c1coc(COc2ccccc2F)n1 (stereo not given)	-4
Cn1cc(CN2CCC(CO)(CCc3ccccc3)CC2)cn1	-3
O=C(NC(=O)c1cccc(C(F)(F)F)c1)Nc1nc(-c2ccccc2)cc(C(F)(F)F)n1	3
Cc1oc2c(O)c(O)ccc2c(=O)c1Oc1ccc(F)cc1	56*
Cc1cccc(NS(=O)(=O)c2ccc3c(c2)[C@H]2C=CC[C@H]2[C@@H](c2ccc(C(C)(C)C)cc2)N3)c1	-2
CCOc1cc(/C=C2\C(=O)N(c3ccc(C(=O)O)cc3)N=C2C(F)(F)F)cc(Br)c1O	62*
Cc1ccc(NC(=O)CN2C(=O)S/C(=C\c3cccn3-c3cccc(C(=O)O)c3)C2=O)cc1C	48*
COc1ccccc1C(=O)Nc1nnc(SCC2=Nc3ccccc3C(=O)C2)s1	-11
Cc1ccc(S(=O)(=O)Nc2cc(Sc3nc4ccccc4s3)c(O)c3ccccc23)cc1	10
SMILES	RBX1-CUL1 inh
COc1cccc(CCC2CCCN(Cc3cnc[nH]3)C2)c1 (stereo not given)	-1
Clc1ccccc1-c1nnc2sc(-c3cccs3)nn12	0
CCOC(=O)C1=C(C)N=c2s/c(=C\c3cc(OC)ccc3OC)c(=O)n2C1c1ccc(OC)cc1 (stereo not given)	3
O=[N+]([O-])c1cccc(-c2nc(-c3ccccc3Cl)no2)c1	-7
Cc1ccc(-c2nc3ccccc3n2CC(=O)c2ccccc2)cc1	-2
O=C1NN(c2ccc(Cl)c(Cl)c2)C(=O)/C1=C/c1ccccc1	21
O=C(NO)c1cccc(C(F)(F)F)c1	9
Oc1c(Br)cc(Br)nc1Br	2
CCOc1ccc(-c2cn3c(n2)sc2cc(C(=O)NCCCN4CCCCCC4)ccc23)cc1	42*
COc1ccc(OC)c(NC(=O)c2sc3nc(-c4ccc(F)cc4)ccc3c2N)c1	-3
C=CCOc1ccc(C2C(C(=O)OCC)=C(C)N=c3s/c(=C\c4cc(I)c(O)c(OC)c4)c(=O)n32)cc1 (stereo not given)	37*
CCCN1CCC(NC(=O)c2cccc(OCC(C)C)c2)CC1	4
Cc1nc2c(=O)n(C)c(=O)n(C)c2nc1Cl	71*
CCOC(=O)c1cccc(NS(=O)(=O)c2cc3[nH]c(=O)c(=O)[nH]c3cc2C)c1	-1
O=C(COC(=O)c1ccc2c(c1)C(=O)N(c1ccc(O)cc1)C2=O)c1ccccc1	-5
CC1=NN(c2ccccc2)C(=O)/C1=C/c1ccccc1OCc1ccc(C(=O)O)cc1	51*
O=C(O)c1cc(C(F)(F)F)ccc1Sc1ccccc1	58*
C=CCOc1ccc(/C=C2\SC(=S)N(c3ccc(OC)cc3)C2=O)cc1OCC	23
O=C(CC1SCCNC1=O)Nc1cccc(Cl)c1Cl (stereo not given)	-1
CC(=O)N1c2ccccc2C2(O)N=C(C)SC12 (stereo not given)	44*
COc1cc(/C=C2\C(=O)NN(c3ccccc3)C2=O)ccc1OCCCOc1ccccc1	5
CS(=O)(=O)N(Cc1ccc(F)cc1)c1ccc(C(N)=O)cc1	1
CCOC(=O)C1=C(c2ccccc2)N=c2s/c(=C\c3cc([N+](=O)[O-])ccc3O)c(=O)n2C1c1cccc(OC)c1 (stereo not given)	60*

Screening results deposited in PubChem BioAssay by Pan Lab, Icahn School of Medicine at Mount Sinai.
